Laboratory results: PubChem BioAssay
Active and inactive are the calls of the source.

Legend:
[1] = binders of probe aFSTL3 on microarray, primary screen, stem cell growth factor project, biochemical, small-molecule microarray, fluorescence 635/667 (AID 1064); conditions: higher = more signal;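 further: measures binding of the biotinylated anti-FSTL3 antibody to printed compounds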
[2] = binders from COS7 lysate, DM2A8 probe, primary screen, torsin A project, cell lysate, small-molecule microarray, fluorescence 635/667 (AID 1065); conditions: higher = more signal, COS7 lysate expressing mutant human TOR1A
[3] = binders of probe aFGF2 on microarray, primary screen, stem cell growth factor project, biochemical, small-molecule microarray, fluorescence 635/667 (AID 1067); conditions: higher = more signal;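 further: measures binding of biotinylated aFGF2 protein to printed compounds on slides; z-score merges feature fluorescence and signal-to-noise across triplicate slides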
[4] = binders of probe aFGF10 on microarray, primary screen, stem cell growth factor project, biochemical, small-molecule microarray, fluorescence 635/667 (AID 1071); conditions: higher = more signal;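 further: score merges 667 nm spot intensity and signal to noise from triplicate slides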
[5] = molecular target: Neurogenic locus notch homolog protein 2 (Homo sapiens) (UniProt Q04721); assay: Notch2 binders on small-molecule microarrays, primary screen, biochemical, small-molecule microarray, 635 nm fluorescence, stem cell growth factors (AID 1073); conditions: Notch2 binding, higher = more signal
[6] = molecular target: Pro-neuregulin-1, membrane-bound isoform (Homo sapiens) (UniProt Q02297); assay: NRG1 binders on small-molecule microarrays, primary screen, psychiatric disease protein project, biochemical, small-molecule microarray, fluorescence 635/667 (AID 1075); conditions: NRG1 binding, 635 nm fluorescence, higher = more signal;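 further: score combines 667 nm spot fluorescence with signal to noise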
[7] = system: Neuregulin-1 EGF-like domain; assay: binders of neuregulin-1 EGF-like domain, primary screen, biochemical, small-molecule microarray, 635 nm fluorescence (AID 1081); conditions: small-molecule microarray binding, higher = more signal;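 further: binding of the protein to compounds printed on small-molecule microarray slides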
[8] = FRG1 promoter luciferase signal modulators, primary screen, FRG1 inhibition for FSHD, cell-based, C2C12 myotubes, firefly/Renilla luciferase, luminescence (AID 1084); conditions: higher = more signal, called active from +8 up or from −8 down
[9] = binders of probe aFST on microarray, primary screen, stem cell growth factor project, biochemical, small-molecule microarray, fluorescence 635/667 (AID 1086); conditions: higher = more signal;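 further: score merges 667 nm fluorescence with signal-to-noise of each printed compound spot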
[10] = binders of probe aHhip on microarray, primary screen, stem cell growth factor project, biochemical, small-molecule microarray, fluorescence 635/667 (AID 1087); conditions: higher = more signal;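 further: score merges spot fluorescence at 667nm with spot signal to noise ratio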
[11] = system: PRMT1 (protein arginine N-methyltransferase 1); assay: PRMT1 binders on small-molecule microarrays, primary screen, biochemical, small-molecule microarray, 635 nm fluorescence (AID 1088); conditions: small-molecule microarray binding, higher = more signal;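 further: binding of Prmt1 protein to compounds spotted on small-molecule microarray slides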
[12] = yeast growth modulation, basal conditions, primary screen, YJM789 clinical isolate, OD600, 24 h (AID 1089);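 further: growth of clinical yeast isolate S. cerevisiae YJM 789 seeded 1000 cells per well; test concentration not given here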; conditions: S. cerevisiae YJM789 growth, higher = more signal, called active from +8 up or from −8 down
[13] = fission yeast growth modulation, primary screen, strain 972, OD600, 24 h, no modulator (AID 1090);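 further: basal condition with compound alone and no growth modifier present; test concentration not given here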; conditions: S. pombe 972 growth, higher = more signal, called active from +8 up or from −8 down
[14] = S. cerevisiae growth modulation with rapamycin, primary screen, strain BY4716, OD600, 96 h (AID 1091); conditions: higher = more signal, called active from +8 up or from −8 down; further: test concentration not given here
[15] = molecular target: Torsin-1A-interacting protein 2 (Homo sapiens) (UniProt Q8NFQ8); assay: LULL1 binders on small-molecule microarray, primary screen, cell lysate, human LULL1 lysate, 635/667 nm fluorescence (AID 1092); conditions: hLULL1 lysate binding, 635 nm fluorescence, higher = more signal;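 further: probe is lysate of COS7 cells overexpressing human LULL1; score merges per-feature 667 nm fluorescence with signal-to-noise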
[16] = E. coli growth modulation, two-sided OD650, primary screen, E. coli filamentation project, strain DRC41, 24 h (AID 1093); conditions: OD650, 24 h, higher = more signal, called active from +8 up or from −8 down;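 further: MC1000 strain lacking acrAB efflux and sulA so SOS filamentation is blocked; test concentration not given here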
[17] = small-molecule microarray binders of probe aLefty2, primary screen, biochemical, biotinylated probe, 635/667 nm fluorescence (AID 1094); conditions: higher = more signal;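 further: score merges spot fluorescence near 667 nm with spot signal-to-noise ratio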
[18] = system: Noggin (protein binding on small-molecule microarray); assay: Noggin binders on small-molecule microarray, primary screen, biochemical, 635/667 nm fluorescence (AID 1095); conditions: 635 nm fluorescence, higher = more signal;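 further: score merges 667 nm feature fluorescence with signal to noise over triplicate slides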
[19] = molecular target: Neurogenic locus notch homolog protein 3 (Homo sapiens) (UniProt Q9UM47); assay: NOTCH3 binders on small-molecule microarray, primary screen, biochemical, 635/667 nm fluorescence (AID 1096); conditions: NOTCH3 binding, 635 nm fluorescence, higher = more signal
[20] = small-molecule microarray binders of probe aEGFR, primary screen, biochemical, biotinylated probe, 635/667 nm fluorescence (AID 1097); conditions: higher = more signal;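 further: probe is a biotinylated anti-EGFR antibody binding compounds printed on slides; score combines fluorescence near 667 nm and signal to noise of each spot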

Chain of Neurogenic locus notch homolog protein 2 (Homo sapiens) (Q04721 whole entry, looked up, canonical isoform): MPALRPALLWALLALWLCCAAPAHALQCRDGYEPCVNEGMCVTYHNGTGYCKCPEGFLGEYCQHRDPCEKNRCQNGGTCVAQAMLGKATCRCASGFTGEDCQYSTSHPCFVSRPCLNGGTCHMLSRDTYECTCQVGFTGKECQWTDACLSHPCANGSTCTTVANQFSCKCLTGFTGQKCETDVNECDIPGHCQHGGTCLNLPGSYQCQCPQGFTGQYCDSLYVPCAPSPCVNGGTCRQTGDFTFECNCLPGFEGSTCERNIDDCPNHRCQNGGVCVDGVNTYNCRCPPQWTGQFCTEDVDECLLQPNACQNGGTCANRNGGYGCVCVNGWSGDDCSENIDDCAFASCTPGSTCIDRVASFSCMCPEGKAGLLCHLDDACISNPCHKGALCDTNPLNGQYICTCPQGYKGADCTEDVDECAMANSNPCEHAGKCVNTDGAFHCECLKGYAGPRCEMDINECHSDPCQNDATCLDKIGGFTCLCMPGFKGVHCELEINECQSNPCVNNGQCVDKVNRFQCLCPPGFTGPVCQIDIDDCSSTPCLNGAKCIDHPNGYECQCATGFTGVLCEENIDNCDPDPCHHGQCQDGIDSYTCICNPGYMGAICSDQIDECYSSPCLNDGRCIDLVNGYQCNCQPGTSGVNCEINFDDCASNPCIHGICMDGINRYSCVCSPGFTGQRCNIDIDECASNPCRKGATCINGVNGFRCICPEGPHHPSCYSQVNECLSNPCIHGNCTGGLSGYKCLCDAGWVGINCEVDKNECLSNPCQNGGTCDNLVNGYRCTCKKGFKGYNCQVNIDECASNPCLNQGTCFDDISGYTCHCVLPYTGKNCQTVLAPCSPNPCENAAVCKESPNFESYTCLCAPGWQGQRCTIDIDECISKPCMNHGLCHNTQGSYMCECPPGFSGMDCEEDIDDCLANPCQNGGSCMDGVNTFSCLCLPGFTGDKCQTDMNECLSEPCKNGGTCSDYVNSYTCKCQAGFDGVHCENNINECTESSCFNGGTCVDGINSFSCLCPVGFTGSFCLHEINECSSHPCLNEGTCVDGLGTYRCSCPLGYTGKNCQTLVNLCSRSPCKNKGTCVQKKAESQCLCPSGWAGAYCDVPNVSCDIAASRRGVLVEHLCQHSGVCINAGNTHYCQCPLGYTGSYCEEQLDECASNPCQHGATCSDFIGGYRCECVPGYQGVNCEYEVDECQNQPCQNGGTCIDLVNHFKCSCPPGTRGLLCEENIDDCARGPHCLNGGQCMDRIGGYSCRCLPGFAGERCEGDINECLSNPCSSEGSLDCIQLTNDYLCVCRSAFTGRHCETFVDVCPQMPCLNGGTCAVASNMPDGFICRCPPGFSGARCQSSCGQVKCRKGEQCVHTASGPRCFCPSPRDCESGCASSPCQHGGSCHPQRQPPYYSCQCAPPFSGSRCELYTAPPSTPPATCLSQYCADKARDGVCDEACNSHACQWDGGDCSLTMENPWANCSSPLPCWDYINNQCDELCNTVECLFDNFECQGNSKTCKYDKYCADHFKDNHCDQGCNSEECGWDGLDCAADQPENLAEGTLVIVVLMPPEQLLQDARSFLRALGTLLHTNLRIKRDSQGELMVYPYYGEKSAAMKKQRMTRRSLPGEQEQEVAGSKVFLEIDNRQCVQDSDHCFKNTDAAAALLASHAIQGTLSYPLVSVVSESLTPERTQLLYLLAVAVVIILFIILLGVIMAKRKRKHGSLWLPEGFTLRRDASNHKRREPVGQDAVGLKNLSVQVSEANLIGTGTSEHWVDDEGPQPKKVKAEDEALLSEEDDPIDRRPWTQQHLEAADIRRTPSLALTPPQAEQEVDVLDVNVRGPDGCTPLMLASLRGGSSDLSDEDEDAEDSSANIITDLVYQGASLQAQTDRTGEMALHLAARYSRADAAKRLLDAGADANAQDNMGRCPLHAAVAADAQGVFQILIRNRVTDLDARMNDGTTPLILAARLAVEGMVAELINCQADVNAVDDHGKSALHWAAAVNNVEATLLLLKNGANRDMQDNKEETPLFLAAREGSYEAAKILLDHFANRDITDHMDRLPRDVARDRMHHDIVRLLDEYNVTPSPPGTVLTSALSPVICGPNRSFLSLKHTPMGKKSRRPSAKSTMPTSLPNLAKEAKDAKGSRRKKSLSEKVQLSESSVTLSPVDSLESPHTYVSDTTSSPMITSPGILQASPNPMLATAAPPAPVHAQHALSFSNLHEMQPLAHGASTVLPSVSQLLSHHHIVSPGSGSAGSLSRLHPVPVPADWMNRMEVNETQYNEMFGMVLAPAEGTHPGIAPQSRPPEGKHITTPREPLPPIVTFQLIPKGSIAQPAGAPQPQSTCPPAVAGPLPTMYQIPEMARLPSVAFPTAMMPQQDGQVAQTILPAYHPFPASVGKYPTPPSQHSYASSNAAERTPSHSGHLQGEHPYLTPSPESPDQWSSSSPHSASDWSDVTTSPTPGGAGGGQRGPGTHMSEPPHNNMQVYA
Chain of Torsin-1A-interacting protein 2 (Homo sapiens) (Q8NFQ8 whole entry, looked up): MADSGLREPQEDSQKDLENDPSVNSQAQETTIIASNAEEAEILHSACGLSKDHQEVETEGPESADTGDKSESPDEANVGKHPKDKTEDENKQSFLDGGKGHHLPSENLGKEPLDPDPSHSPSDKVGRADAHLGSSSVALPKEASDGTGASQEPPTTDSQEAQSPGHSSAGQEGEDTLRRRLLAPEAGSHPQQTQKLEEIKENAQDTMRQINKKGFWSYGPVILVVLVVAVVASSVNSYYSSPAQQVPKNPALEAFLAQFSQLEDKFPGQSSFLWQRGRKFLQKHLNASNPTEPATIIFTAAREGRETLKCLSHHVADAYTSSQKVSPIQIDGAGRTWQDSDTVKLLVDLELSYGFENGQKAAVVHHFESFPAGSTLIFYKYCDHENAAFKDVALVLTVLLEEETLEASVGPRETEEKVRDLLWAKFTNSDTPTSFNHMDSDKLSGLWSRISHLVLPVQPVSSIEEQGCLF
Chain of Pro-neuregulin-1, membrane-bound isoform (Homo sapiens) (Q02297 whole entry, looked up, the tested form may be a part, canonical isoform): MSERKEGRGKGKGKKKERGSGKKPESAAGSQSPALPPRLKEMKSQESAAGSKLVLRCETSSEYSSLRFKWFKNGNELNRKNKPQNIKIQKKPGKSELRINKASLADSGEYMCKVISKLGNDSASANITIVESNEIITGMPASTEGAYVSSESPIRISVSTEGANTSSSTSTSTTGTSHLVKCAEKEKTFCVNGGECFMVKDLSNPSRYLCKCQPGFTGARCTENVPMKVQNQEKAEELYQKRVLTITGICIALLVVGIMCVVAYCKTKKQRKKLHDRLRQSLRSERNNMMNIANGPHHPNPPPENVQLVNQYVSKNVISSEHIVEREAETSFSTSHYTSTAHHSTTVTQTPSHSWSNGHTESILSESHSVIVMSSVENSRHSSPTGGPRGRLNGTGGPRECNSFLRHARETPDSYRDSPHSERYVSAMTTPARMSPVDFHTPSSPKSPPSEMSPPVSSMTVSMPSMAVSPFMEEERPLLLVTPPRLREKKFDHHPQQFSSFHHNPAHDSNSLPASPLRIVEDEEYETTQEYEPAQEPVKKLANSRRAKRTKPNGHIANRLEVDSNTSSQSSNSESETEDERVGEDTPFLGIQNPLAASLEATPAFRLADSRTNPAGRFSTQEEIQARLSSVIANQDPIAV

Row | SMILES | composite z-score [1] | composite z-score [2] | composite z-score [3] | composite z-score [4] | composite z-score [5] | composite z-score [6] | composite z-score [7] | z-score [8] | composite z-score [9] | composite z-score [10] | composite z-score [11] | z-score [12] | z-score [13] | z-score [14] | composite z-score [15] | z-score [16] | composite z-score [17] | composite z-score [18] | composite z-score [19] | composite z-score [20]
1 | CC1=C2[C@@H](CCc3ccccc3)OB(O)C[C@@H]2[C@@H]2C(=O)N(C)C(=O)[C@@H]2C1 | -0.366 | -0.19 | -0.104 | 0.496 | 0.849 | 1.09 | -0.0884 | 1.26 (inactive) | 0.438 | -0.171 | 0.618 | -0.229 (inactive) | -1.2 (inactive) | -1.24 (inactive) | 0.299 | -0.253 (inactive) | -0.197 | 0.446 | 0.279 | -0.0238
2 | CCCC1(C(=O)OC)C=C2C(=C(C)C(=O)C2C)CN1 (stereo not given) | 0.948 | -0.313 | -0.0296 | -0.0572 | -0.326 | -0.74 | 0.188 | 3.02 (inactive) | 0.454 | -0.0645 | -1.06 | -0.105 (inactive) | 0.883 (inactive) | 0.578 (inactive) | 0.941 | -0.827 (inactive) | 0.0932 | -0.0743 | -0.0768 | -0.0828
3 | COC(=O)[C@@H]1N=C(c2ccc(OCCCO)cc2)O[C@@H]1c1ccccc1 | 0.497 | -0.0336 | -0.103 | -0.789 | -0.997 | 0.403 | 0.326 | 7.16 (inactive) | -0.456 | 0.176 | -1.01 | -1.16 (inactive) | -2.33 (inactive) | -2.55 (inactive) | 1.58 | 1.11 (inactive) | -0.149 | -0.993 | -1 | -0.0485
4 | COc1cc(NN2C(C(O)c3ccc(N(C)C)cc3)C=CC3C(=O)N(c4ccccc4)C(=O)C32)cc(OC)c1OC (stereo not given) | 0.817 | 0.0214 | 0.107 | 0.396 | 1.18 | 0.465 | 1.13 | 1.44 (inactive) | 0.588 | -0.0618 | 0.824 | 0.146 (inactive) | -0.424 (inactive) | -0.363 (inactive) | 1.4 | -1.58 (inactive) | 0.473 | -0.308 | 0.544 | 0.0955
5 | Cc1cc(C)c(C(O)C2C=CC3C(=O)N(c4ccccc4)C(=O)C3N2Nc2ccccc2F)c(C)c1 (stereo not given) | -0.0327 | -0.437 | -0.01 | -0.0495 | 0.565 | 1.07 | 1.09 | 0.717 (inactive) | 0.439 | 0.0854 | -0.0446 | 1.37 (inactive) | 1.11 (inactive) | 1.77 (inactive) | 1.89 | -1.31 (inactive) | 0.0216 | -0.73 | -0.0072 | 0.779
6 | C=CCC(OC(C)=O)[C@@H]1[C@@H](N(Cc2ccc(-c3ccccc3)cc2)C(=O)c2ccc(-c3ccccc3)cc2)c2cc(OCCCO)ccc2N1C(=O)c1ccc2ccccc2c1 (stereo not given in full) | 0.0946 | 0.107 | -0.128 | 0.178 | -0.443 | -0.227 | -0.896 | 0.807 (inactive) | 0.352 | -0.353 | 0.636 | -0.737 (inactive) | 0.109 (inactive) | -0.38 (inactive) | 1.17 | -0.728 (inactive) | 0.0008 | 0.479 | 0.306 | -0.0531
7 | COc1ccc(C(=O)Nc2ccc(CN3C(=O)[C@]4(O[C@H](CC(=O)N5Cc6ccccc6C[C@H]5CO)[C@@H]([Si](C)(C)c5ccc(OC)cc5)[C@@H]4C)c4ccccc43)cc2)cc1 | -0.402 | 0.716 | -0.0785 | 0.357 | 0.397 | 1.48 | 0.95 | -1.89 (inactive) | 0.0491 | -0.0618 | 1.56 | 0.186 (inactive) | 1.04 (inactive) | 3.94 (inactive) | 1.77 | 0.315 (inactive) | -0.145 | 1.34 | 1.13 | -0.096
8 | C=CCN1C(=O)[C@]2(CCS(=O)(=O)c3ccccc3)N=C(c3ccc(OCCCO)cc3)O[C@@H]2c2ccccc21 | -0.104 | 0.264 | 0.0109 | 0.162 | 0.84 | 0.445 | 1.28 | -1.9 (inactive) | 0.454 | -0.121 | 1.54 | -0.523 (inactive) | -1.16 (inactive) | 2.46 (inactive) | 3.65 | 0.624 (inactive) | 0.0416 | 1.49 | 1.1 | 0.0574
9 | Cc1ccc(NN2C(C(O)c3c(F)cccc3Cl)C=CC3C(=O)N(C4CCCCC4)C(=O)C32)cc1 (stereo not given) | 1.14 | 0.44 | 0.0749 | 0.507 | 1.55 | 1.46 | 1.06 | 0.0701 (inactive) | 0.697 | -0.254 | 1.43 | -0.58 (inactive) | -0.362 (inactive) | -0.262 (inactive) | 3.02 | -0.0346 (inactive) | 0.184 | -0.203 | 1.05 | 0.0708
10 | CS(=O)(=O)CCOC(=O)C1=CC(c2ccc(CO)cc2)=CC(C2CC2)N(Cc2sc3ccccc3c2Cl)C=C1C(=O)OCCS(C)(=O)=O (stereo not given) | -0.0385 | 0.569 | -0.0746 | 0.165 | 0.87 | 1.77 | 0.962 | -1.06 (inactive) | 0.223 | 0.316 | 1.46 | -0.348 (inactive) | -3.82 (inactive) | -1.23 (inactive) | 1.67 | -3.01 (inactive) | 0.106 | 0.471 | 0.946 | -0.0188
